The values below come from PubChem BioAssay (NCATS).

The nature of assay [1]: qHTS assay for measurement of the activity of small molecule inhibitors on Zika virus induced Caspase-3 activity in human astrocytoma cells (AID 1224859).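 Also: plate controls were ZIKV-infected untreated cells for no effect and uninfected cells for full effect.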 The method, boiled down: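 In SNB-19 cells plated at 250 cells/well and grown 16-20 h, compounds were applied 1 h before ZIKV (2 FFU/cell). Six hours later caspase-3/7 luminescence was recorded.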
Background: In qHTS, concentration-response curves come from the screen itself.

Assay [2] in a line: qHTS assay to identify small molecule inhibitors of chordoma cells - UCH-1 (AID 1259355). Also: nearly all actives have a fitted effect of over 55% in size. Also: potency is read from the fitted curve at half-maximal effect; series mostly up to about 46 µM. In a few lines:
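Luminescent ATP read-out (CellTiter-Glo, 30min at room temperature) measured viability of UCH-1 cells exposed for 48hr to test drugs at 15 concentrations, co-dosed with a five-agent combination of auranofin, camptothecin, doxorubicin, rubitecan and topotecan.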

Assay [3] can be described thus: qHTS assay to identify small molecule inhibitors of chordoma cells - UCH-2 (AID 1259356). Also: potency is read from the fitted curve at half-maximal effect.
For assay [4], the target named is Atrial natriuretic peptide receptor 1 (Homo sapiens) (UniProt P16066). Put plainly: Natriuretic polypeptide receptor (hNpr1) antagonism - Pilot screen (AID 1347049; calls by dose curve;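 also: agonist-evoked cGMP luminescence read 20 min after hNppA addition; series mostly up to about 58 µM; % is scaled to controls: 0 for no effect and ±100 for the full control effect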). The method, boiled down: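 HEK293 cells co-expressing hNpr1 and the GloSensor pGS-40F cGMP luciferase sensor were preloaded with 2% GloSensor reagent for 2 h. Compounds were added for 30 min at room temperature, then cells were stimulated with 0.1 nM hNppA for 20 min before luminescence readout.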

For assay [5], the target named is Atrial natriuretic peptide receptor 2 (Homo sapiens) (UniProt P20594). Put plainly: Natriuretic polypeptide receptor (hNpr2) antagonism - Pilot subtype selectivity assay (AID 1347050; calls by dose curve; also: % is scaled to controls: 0 for no effect and ±100 for the full control effect). In a few lines:
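cGMP-sensor HEK293/hNpr2 cells; 2% GloSensor reagent 2 h RT; compounds 30 min; baseline luminescence read; 1 nM hNppC agonist 20 min RT; final luminescence read by CCD camera. Antagonism = reduced post-agonist signal.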

Assay [6] is described as follows: NS1 protein of Zika virus - qHTS assay to identify small molecule inhibitors in human HEK 293 cells (AID 1347053).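 Also: series mostly up to about 46 µM; plate controls were infected untreated cells for no effect and uninfected cells for full effect; nearly all actives have a fitted effect of over 55% in size.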 In a few lines: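 HEK 293; 20 h pre-culture, 37 C/5% CO2; cpd 1 h pre-infection; ZIKV MR766, MOI = 0.5, 24 h, 37 C; TR-FRET NS1 readout (two anti-NS1 Abs); norm. to no-virus vs infected.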
Assay [7] concerns the target T1, Tyrosine-protein phosphatase non-receptor type substrate 1 (Homo sapiens) + Leukocyte surface antigen CD47 (Homo sapiens) (UniProt P78324+Q08722). Put plainly: CD47-SIRPalpha protein protein interaction - LANCE assay qHTS validation (AID 1347057; active = well fitted curve in the direction sought with a large enough effect in the signal ratio, with a control signal flat, not every such curve was filed as active; the % refers to the signal ratio; also: series mostly up to about 38 µM; 0% is about no effect). The method, boiled down:
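First, His-tagged CD47 and Eu-labelled anti-His antibody met the compound for 30 min; next, site-specifically biotinylated SIRPalpha was added for 30 min; finally streptavidin-APC was added before reading the TR-FRET ratio.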
(In general: Time-resolved FRET reads energy transfer from a long-lived donor to a nearby acceptor.)

Assay [8] deals with T1, Tyrosine-protein phosphatase non-receptor type substrate 1 (Homo sapiens) + Leukocyte surface antigen CD47 (Homo sapiens). Put plainly: CD47-SIRPalpha protein protein interaction - HTRF assay qHTS validation (AID 1347058; active = well fitted curve in the direction sought with a large enough effect in the signal ratio, not every such curve was filed as active; the % refers to the signal ratio; also: series mostly up to about 38 µM; 0% is about no effect). In a few lines:
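TR-FRET read (Ch1/Ch2 ratio) of soluble extracellular CD47 and Avi-biotinylated SIRPalpha domains in PBS pH 7.4 with 0.05% IGEPAL; 7-point compound titration. Sequential 30 min room-temperature steps; non-biotinylated SIRPalpha as control inhibitor.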

The target is the same in assay [9]. Put plainly: CD47-SIRPalpha protein protein interaction - Alpha assay qHTS validation (AID 1347059).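 Also: bead proximity luminescence from CD47 binding SIRPalpha after compound preincubation with SIRPalpha.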 Also: potency is read from the fitted curve at half-maximal effect. In a few lines:
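Soluble extracellular domains: Avi-tag biotinylated SIRPalpha (25 nM) preincubated 30 min RT with compound, then 6His-CD47 (12.5 nM) 30 min; Ni-NTA acceptor and streptavidin donor beads (10 ug/mL) 30 min, AlphaScreen read. PBS pH 7.4, 0.05% IGEPAL.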

Assay [10] addresses Parathyroid hormone/parathyroid hormone-related peptide receptor (Homo sapiens) (UniProt Q03431). Put plainly: qHTS for PTHR1 Agonists: Optimization Screen against the NCGC LOPAC library (AID 1347079).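 Also: GloSensor cAMP luminescence in HEK-293 GP2 cells expressing human PTHR1 with IBMX; 0% is about no effect.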 In a few lines:
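Agonist readout: GloSensor cAMP luminescence, read after 15 min at room temperature. HEK-293-derived GP2 line carries PTHR1; compounds tested as a titration for 1 hr at 37C in presence of IBMX. M-PTH (1-15) served as control.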

Assay [11] in a line: qHTS of pediatric cancer cell lines to identify multiple opportunities for drug repurposing: Primary screen for TC32 cells (AID 1347089). Also: nearly all actives have a fitted effect of over 60% in size. Also: potency is read from the fitted curve at half-maximal effect. As to activity change, negative = cytotoxic: % is scaled to controls: 0 for no effect and ±100 for the full control effect. In a few lines: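 Measured quantity: luminescence from CellTiter-Glo, reflecting metabolically active TC32 cells following 48 h of compound. Curves came straight from multi-point titrations, with 8 or 11 points in primary and 11 in confirmatory screening.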

The nature of assay [12]: qHTS of pediatric cancer cell lines to identify multiple opportunities for drug repurposing: Primary screen for DAOY cells (AID 1347090). Also: nearly all actives have a fitted effect of over 55% in size. Also: potency is read from the fitted curve at half-maximal effect.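 As to activity change, negative = cytotoxic: series mostly up to about 46 µM; plate controls were DMSO for no effect and bortezomib for full effect.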 In a few lines: (§1)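 Eight- or eleven-point concentration series, 48 h treatment at 37 degrees C in growth media; readout CellTiter-Glo luminescence. Potency and efficacy were taken from the concentration-response curves.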
The nature of assay [13]: P-glycoprotein substrates identified in KB-8-5-11 adenocarcinoma cell line, qHTS therapeutic library screen (AID 1346987). Also: nearly all actives have a fitted effect of over 65% in size. Also: potency is read from the fitted curve at half-maximal effect. In a few lines:
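Steps: plate 500 KB-8-5-11 cells/well in DMEM + 10% FCS (colchicine removed); pin compounds in dose-response; incubate 72 h, 37 degree C, 5% CO2; add CellTiter-Glo, 5 min; read luminescence.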

Assay [14] is described as follows: qHTS of pediatric cancer cell lines to identify multiple opportunities for drug repurposing: Primary screen for A673 cells (AID 1347092). Also: nearly all actives have a fitted effect of over 45% in size. Also: potency is read from the fitted curve at half-maximal effect. In a few lines:
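Cells are plated, rested 5 h, dosed by pintool, incubated 48 h, then lysed with CellTiter-Glo and read by luminescence. DMSO is the neutral control; bortezomib at 2.3 uM final is the positive control.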

A short description of assay [15]: Natriuretic polypeptide receptor (hNpr1) antagonism - Pilot counterscreen GloSensor control cell line (AID 1347045; calls by dose curve; also: series mostly up to about 38 µM; % is scaled to controls: 0 for no effect and ±100 for the full control effect). In a few lines:
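Luminescence was read before and 20 min after adding 50 uM SNP, which stimulates soluble guanylyl cyclase. The HEK293 cells expressing the GloSensor cGMP sensor had been preloaded with 2% reagent for 2 h and treated with compound.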
Background: The purpose of a counterscreen is to sort out artefacts and off-target activity.

A short description of assay [16]: qHTS of pediatric cancer cell lines to identify multiple opportunities for drug repurposing: Primary screen for SJ-GBM2 cells (AID 1347091). Also: potency is read from the fitted curve at half-maximal effect.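 As to activity change, negative = cytotoxic: plate controls were DMSO neutral control for no effect and bortezomib for full effect.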 The method, boiled down:
as §1

Values without a mark were called inactive. Inconclusive results are not listed. Activity calls are given as the source filed them. Unless noted, calls follow the shape of the dose curve; as a rule, active = well fitted curve in the direction sought with a large enough effect; inconclusive = small, poorly fitted or top-dose-only effect, or another doubt; inactive = no such curve, though single readings can be large; an effect the other way counts as inactive or inconclusive.

T1 sequence (P78324 whole entry, looked up): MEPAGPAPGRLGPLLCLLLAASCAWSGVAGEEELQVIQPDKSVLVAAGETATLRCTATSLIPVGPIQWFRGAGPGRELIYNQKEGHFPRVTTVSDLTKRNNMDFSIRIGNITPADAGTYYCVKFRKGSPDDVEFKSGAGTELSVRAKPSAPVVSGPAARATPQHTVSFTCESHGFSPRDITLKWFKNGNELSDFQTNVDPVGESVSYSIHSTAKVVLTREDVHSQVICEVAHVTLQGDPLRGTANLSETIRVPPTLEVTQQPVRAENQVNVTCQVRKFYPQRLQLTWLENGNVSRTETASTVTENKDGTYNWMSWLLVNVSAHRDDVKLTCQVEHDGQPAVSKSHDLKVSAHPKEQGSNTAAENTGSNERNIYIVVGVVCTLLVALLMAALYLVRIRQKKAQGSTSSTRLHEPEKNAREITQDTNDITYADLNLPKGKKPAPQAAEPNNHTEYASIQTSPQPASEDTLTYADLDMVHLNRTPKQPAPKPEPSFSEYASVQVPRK
T1 sequence (Q08722 whole entry, looked up): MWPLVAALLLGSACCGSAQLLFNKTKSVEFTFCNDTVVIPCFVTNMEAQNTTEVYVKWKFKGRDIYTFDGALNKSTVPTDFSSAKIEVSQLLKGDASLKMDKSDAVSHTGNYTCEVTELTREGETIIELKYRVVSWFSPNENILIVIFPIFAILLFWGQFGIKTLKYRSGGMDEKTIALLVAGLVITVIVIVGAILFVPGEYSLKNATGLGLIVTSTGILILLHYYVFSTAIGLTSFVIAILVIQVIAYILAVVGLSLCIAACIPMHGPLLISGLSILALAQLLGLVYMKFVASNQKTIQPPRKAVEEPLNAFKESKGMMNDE
Chain of Parathyroid hormone/parathyroid hormone-related peptide receptor (Homo sapiens) (Q03431 whole entry, looked up): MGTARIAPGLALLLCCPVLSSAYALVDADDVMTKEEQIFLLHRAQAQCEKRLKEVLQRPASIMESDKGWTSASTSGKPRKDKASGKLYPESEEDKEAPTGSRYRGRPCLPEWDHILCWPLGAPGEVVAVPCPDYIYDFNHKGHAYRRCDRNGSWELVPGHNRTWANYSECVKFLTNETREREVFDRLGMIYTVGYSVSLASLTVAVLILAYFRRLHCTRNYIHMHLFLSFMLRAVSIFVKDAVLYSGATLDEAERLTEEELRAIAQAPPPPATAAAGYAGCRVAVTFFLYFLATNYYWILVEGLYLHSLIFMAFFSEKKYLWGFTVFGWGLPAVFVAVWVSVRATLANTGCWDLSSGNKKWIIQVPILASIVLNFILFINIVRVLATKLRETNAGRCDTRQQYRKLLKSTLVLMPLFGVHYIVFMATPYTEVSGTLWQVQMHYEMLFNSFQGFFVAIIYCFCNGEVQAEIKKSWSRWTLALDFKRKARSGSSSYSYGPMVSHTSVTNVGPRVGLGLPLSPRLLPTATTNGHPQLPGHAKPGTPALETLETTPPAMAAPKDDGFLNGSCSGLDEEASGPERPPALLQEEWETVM
Chain of Atrial natriuretic peptide receptor 2 (Homo sapiens) (P20594 whole entry, looked up): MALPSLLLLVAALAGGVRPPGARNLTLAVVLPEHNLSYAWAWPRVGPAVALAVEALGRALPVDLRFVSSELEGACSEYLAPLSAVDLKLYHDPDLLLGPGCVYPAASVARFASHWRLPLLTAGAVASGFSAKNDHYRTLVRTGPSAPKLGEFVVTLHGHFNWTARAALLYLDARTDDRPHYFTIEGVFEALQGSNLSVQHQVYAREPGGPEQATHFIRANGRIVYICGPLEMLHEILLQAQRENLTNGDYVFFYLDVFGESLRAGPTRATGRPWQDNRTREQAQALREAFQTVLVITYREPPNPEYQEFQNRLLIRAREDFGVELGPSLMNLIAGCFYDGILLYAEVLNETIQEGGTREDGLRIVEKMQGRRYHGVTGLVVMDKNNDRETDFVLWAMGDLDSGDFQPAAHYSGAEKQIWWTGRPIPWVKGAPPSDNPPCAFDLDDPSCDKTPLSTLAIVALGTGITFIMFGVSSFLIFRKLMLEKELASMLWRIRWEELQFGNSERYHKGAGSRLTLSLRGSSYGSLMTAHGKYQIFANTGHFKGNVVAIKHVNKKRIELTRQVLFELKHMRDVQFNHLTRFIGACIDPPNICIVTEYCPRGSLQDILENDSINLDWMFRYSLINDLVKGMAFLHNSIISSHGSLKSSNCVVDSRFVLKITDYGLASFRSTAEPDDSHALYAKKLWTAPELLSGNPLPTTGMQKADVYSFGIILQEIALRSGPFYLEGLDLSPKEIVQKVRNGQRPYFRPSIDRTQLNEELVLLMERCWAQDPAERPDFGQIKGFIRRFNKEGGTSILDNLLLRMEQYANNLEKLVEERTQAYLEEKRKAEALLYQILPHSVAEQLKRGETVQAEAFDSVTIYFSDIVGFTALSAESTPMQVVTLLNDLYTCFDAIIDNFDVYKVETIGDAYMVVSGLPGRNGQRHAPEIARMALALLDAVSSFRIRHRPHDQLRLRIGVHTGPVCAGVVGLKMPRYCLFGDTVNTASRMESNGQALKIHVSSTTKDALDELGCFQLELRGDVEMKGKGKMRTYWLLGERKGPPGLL
Chain of Atrial natriuretic peptide receptor 1 (Homo sapiens) (P16066 whole entry, looked up): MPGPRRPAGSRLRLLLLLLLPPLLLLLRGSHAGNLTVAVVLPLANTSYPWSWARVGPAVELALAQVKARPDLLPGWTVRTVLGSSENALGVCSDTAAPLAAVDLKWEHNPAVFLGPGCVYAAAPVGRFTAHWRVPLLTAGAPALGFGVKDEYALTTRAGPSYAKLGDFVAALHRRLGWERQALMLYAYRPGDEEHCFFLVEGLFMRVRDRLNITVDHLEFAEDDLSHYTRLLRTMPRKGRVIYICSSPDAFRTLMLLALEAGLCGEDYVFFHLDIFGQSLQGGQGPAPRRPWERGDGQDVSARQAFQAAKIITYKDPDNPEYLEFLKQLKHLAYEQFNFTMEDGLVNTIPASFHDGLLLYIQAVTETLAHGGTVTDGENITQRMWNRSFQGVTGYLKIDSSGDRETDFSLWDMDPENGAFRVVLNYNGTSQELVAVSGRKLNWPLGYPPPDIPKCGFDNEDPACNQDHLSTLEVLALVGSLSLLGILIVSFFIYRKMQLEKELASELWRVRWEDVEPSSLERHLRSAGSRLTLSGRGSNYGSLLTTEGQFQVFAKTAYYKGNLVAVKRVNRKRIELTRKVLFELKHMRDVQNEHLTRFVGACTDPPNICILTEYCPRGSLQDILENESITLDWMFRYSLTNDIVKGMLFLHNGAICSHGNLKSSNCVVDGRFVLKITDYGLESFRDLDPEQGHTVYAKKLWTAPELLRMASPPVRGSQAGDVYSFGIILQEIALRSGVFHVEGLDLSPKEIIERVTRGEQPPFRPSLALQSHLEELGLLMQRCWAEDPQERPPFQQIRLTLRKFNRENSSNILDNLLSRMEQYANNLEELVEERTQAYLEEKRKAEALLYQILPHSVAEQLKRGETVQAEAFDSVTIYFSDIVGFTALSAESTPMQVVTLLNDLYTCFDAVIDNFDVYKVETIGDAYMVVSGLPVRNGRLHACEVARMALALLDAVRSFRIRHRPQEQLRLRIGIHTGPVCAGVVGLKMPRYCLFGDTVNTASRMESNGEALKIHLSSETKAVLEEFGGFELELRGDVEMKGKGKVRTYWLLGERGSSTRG

As to `O=C(CCCN1CCC(O)(c2cccc(C(F)(F)F)c2)CC1)c1ccc(F)cc1`, the outcome in [1], in assay [6], in assay [7], in assay [8] and in [10] was inactive. The Potency entry in assay [2], in assay [3], in assay [4], in assay [5], in assay [9] and in [11] was “inactive” in each case. Moreover, the Potency entry in assay [12] was “inactive”.

For `CC(=O)[C@]1(O)Cc2c(O)c3c(c(O)c2[C@@H](O[C@H]2C[C@H](N)[C@H](O)[C@H](C)O2)C1)C(=O)c1ccccc1C3=O`, the compound was called inactive in assay [1], in assay [6] and in assay [10]. In addition, the Potency was 0.794 µM (active) in [2]; 1.16 µM (active) in assay [3]; 4.11 µM (active) in assay [13]; 16.5 µM (active) in assay [9]; 0.47 µM (active) in [11]; 2.11 µM (active) in assay [12]. The Potency in assay [14] is 0.422 µM (active). Also, the Potency entry in [4] and in [5] was “inactive” each time.

As to `COCCc1ccc(OCC(O)CNC(C)C)cc1` (stereo not given), the call in assay [1], in assay [6], in assay [7], in [8] and in assay [10] was inactive. Besides, the Potency result in assay [2], in assay [3], in assay [15], in [4], in assay [5] and in [9] was “inactive” each time. For the same compound, the Potency entry in [11], in assay [16] and in assay [14] was “inactive” throughout.

For the compound `CN1CCN(CC(=O)N2c3ccccc3C(=O)Nc3cccnc32)CC1`, the compound was classed as inactive in assay [1], in [6], in assay [7] and in [10]. The Potency entry in [2], in [3], in assay [4], in assay [5] and in assay [9] was “inactive” in each case. Besides, the figures for the activity change, negative = cytotoxic in assay [11], in assay [16] and in [14] were 4.32% [at 4.81 µM], 3.45% [at 4.84 µM] and 5.45% [at 4.84 µM], respectively.

Turning to `CN(C)C/C=C(/c1ccc(Br)cc1)c1cccnc1`, the compound was classed as inactive in assay [1], in assay [6], in assay [7] and in assay [10]. Also, the Potency entry in assay [2], in [3], in assay [15], in [4], in [5] and in assay [9] was “inactive” throughout. The Potency entry in assay [11], in assay [12], in assay [16] and in [14] was “inactive” throughout.

As to `Cc1nc2sccn2c(=O)c1CCN1CCC(=C(c2ccc(F)cc2)c2ccc(F)cc2)CC1`, the compound was classed as inactive in [1], in assay [6], in [7], in assay [8] and in assay [10]. Also, the Potency result in [2], in assay [3], in assay [4], in assay [5], in assay [11] and in assay [12] was “inactive” in each case.

For `C[C@]12CCC(=O)C=C1CC[C@@H]1[C@@H]2C(=O)C[C@@]2(C)[C@H]1CC[C@]2(O)C(=O)CO`, the outcome in assay [1], in assay [6], in assay [7] and in assay [10] was inactive. Besides, the Potency entry in [2], in assay [3], in [13], in assay [5], in assay [9] and in [11] was “inactive” in each case. Also, the Potency entry in assay [16] and in [14] was “inactive” each time.

With `NC(N)=N/N=C/c1c(Cl)cccc1Cl`, the outcome in assay [1], in assay [6], in [7], in assay [8] and in [10] was inactive. Also, the Potency result in [2], in assay [3], in assay [15], in assay [4], in assay [5] and in assay [11] was “inactive” each time. Besides, the Potency entry in assay [12] and in assay [16] was “inactive” each time.

As for `COc1cc2c(cc1OC)-c1cc(=Nc3c(C)cc(C)cc3C)n(C)c(=O)n1CC2`, the compound was classed as inactive in assay [1] and in assay [7]. Further, the Potency is 25.1 µM (active) in [2], 25.9 µM (active) in assay [13] and 16.8 µM (active) in assay [16]. Besides, the Potency entry in assay [3], in assay [4] and in assay [5] was “inactive” each time.

Turning to `CCOC(=O)C1=C(C)NC(C)=C(C(=O)OC)C1c1cccc([N+](=O)[O-])c1` (stereo not given), the compound was classed as inactive in assay [1], in assay [6], in assay [7] and in [10]. Also, the Potency entry in assay [2], in assay [3], in assay [15], in assay [5], in [11] and in assay [12] was “inactive” in each case. For the same compound, the Potency entry in assay [16] and in assay [14] was “inactive” throughout.
